Data reported in PubChem BioAssay (Tox21).
Inconclusive results are not listed. Active and inactive are the calls of the source. Unless noted, calls follow the shape of the dose curve; as a rule, active = well fitted curve in the direction sought with a large enough effect in the repeat runs; inconclusive = weak or mixed curves; inactive = no such curve, though single readings can be large; an effect the other way counts as inactive or inconclusive.

Columns and labels:
[1] = qHTS assay for small molecule agonists of the p53 signaling pathway (AID 651631; calls by dose curve; also: nearly all actives have a fitted effect of over 15% in size)
How it was run: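 HCT-116 cells carrying a stable p53 response element–beta-lactamase reporter were plated, rested 5 h at 37 °C, then exposed to compound in DMSO for 16 h at 37 °C; reporter activity was read as FRET substrate fluorescence after 2 h at room temperature.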

[2] = qHTS assay for small molecules that induce genotoxicity in human embryonic kidney cells expressing luciferase-tagged ATAD5 (AID 651632); also: nearly all actives have a fitted effect of over 15% in size
How it was run: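 A rise in luciferase signal from ATAD5-tagged HEK293T cells marks genetic stress. Cells were exposed to compounds for 16 hr at 37C, 5% CO2, then luciferase was quantified after a 30 min room-temperature incubation with Amplite.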

[3] = qHTS assay for small molecule agonists of the p53 signaling pathway - cell viability (AID 651633; calls by dose curve; also: series mostly up to about 83 µM; nearly all actives have a fitted effect of over 30% in size)
How it was run: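 p53RE-bla cells, seeded at 4,000 per well and rested 5 h at 37 C/5% CO2, received compounds in DMSO for 16 h at 37 C. CellTiter-Glo was then added, and luminescence was read after 30 min at room temperature to gauge cytotoxicity.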

[4] = qHTS assay for small molecules that induce genotoxicity in human embryonic kidney cells expressing luciferase-tagged ATAD5 - cell viability (AID 651634; calls by dose curve; also: nearly all actives have a fitted effect of over 25% in size)
How it was run: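 Cytotoxicity counter-readout: after 15.5 hr compound treatment at 37C, live-cell protease activity in ATAD5-luciferase HEK293T cells measured by CellTiter-Fluor fluorescence, 30 min development at 37C.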

[5] = qHTS assay for small molecule disruptors of the mitochondrial membrane potential - cell viability (AID 720634; calls by dose curve;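 also: human HepG2 liver cancer cells; series mostly up to about 83 µM; nearly all actives have a fitted effect of over 20% in size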)
How it was run: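 Cytotoxicity was quantified from ATP content by CellTiter-Glo luminescence in the same wells as the MMP dye read-out. HepG2 (2,000 cells/well) were plated overnight and exposed to compounds for 1 hr at 37 C.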

[6] = qHTS assay to test for compound auto fluorescence at 590 nm (red) in HepG2 cells (AID 720674)
How it was run: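 Intrinsic compound fluorescence in the red window (Ex/Em 540/590 nm) is measured in attached HepG2 cells exposed for 1 hr, DMSO vehicle as baseline, benchmarked to Rose Bengal sodium.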

[7] = qHTS assay to test for compound auto fluorescence at 535 nm (green) in HepG2 cells (AID 720675)
[8] = qHTS assay to test for compound auto fluorescence at 460 nm (blue) in HEK293 cells (AID 720678)
How it was run: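 Triamterene serves as the blue fluorophore standard. Compound signal at 405/460 nm is read in HEK293 wells (2,000 cells, 10% dialyzed FBS) after overnight treatment at 37C.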

[9] = qHTS assay to test for compound auto fluorescence at 590 nm (red) in HEK293 cells (AID 720679)
How it was run: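 We plated HEK293 cells in 10% dialyzed FBS medium, let them adhere for 4-5 hr, then added 23 nL compound. Overnight at 37C and 5% CO2 preceded fluorescence measurement at 540/590nm.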

[10] = qHTS assay to test for compound auto fluorescence at 460 nm (blue) in HEK293 cell free culture (AID 720681)
How it was run: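 Test compounds were pinned into cell-free culture medium (DMEM with 10% FBS) and fluorescence was read directly at Ex/Em 405/460 nm. Signals were expressed as fluorescence equivalents of triamterene, with DMSO vehicle as control.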

[11] = qHTS assay to test for compound auto fluorescence at 535 nm (green) in HEK293 cell free culture (AID 720682)
How it was run: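 Read-out: 485/535 nm fluorescence intensity, calibrated against fluorescein. Medium only (DMEM + 10% FBS, no cells); test compound or DMSO vehicle added by pintool before plate reading.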

[12] = qHTS assay to test for compound auto fluorescence at 590 nm (red) in HEK293 cell free culture (AID 720683)
How it was run: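 Tox21 10K library compounds were pinned into cell-free DMEM with 10% FBS and fluorescence was read at excitation 540 nm. Activity is expressed as Rose Bengal sodium equivalency.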

[13] = qHTS assay to test for compound auto fluorescence at 590 nm (red) in HepG2 cell free culture (AID 720684)
How it was run: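 Readout: intrinsic compound fluorescence at 590 nm emission after 540 nm excitation, scaled to Rose Bengal sodium. Matrix was cell-free MEM with 10% FBS; DMSO vehicle wells served as control.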

[14] = qHTS assay to test for compound auto fluorescence at 460 nm (blue) in HepG2 cell free culture (AID 720685)
How it was run: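 Cell-free plates of MEM plus 10% FBS received 23 nL compound or DMSO vehicle; blue-channel (405/460 nm) intensity scored against triamterene as reference fluorophore.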

[15] = qHTS assay to test for compound auto fluorescence at 535 nm (green) in HepG2 cell free culture (AID 720686)
[16] = qHTS assay to test for compound auto fluorescence at 460 nm (blue) in HepG2 cells (AID 720687)
How it was run: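 Cells (2,000/well in MEM with 10% FBS) attached overnight at 37 C, then were exposed to compound or DMSO for 1 hr at 37 C, 5% CO2. Fluorescence read at Ex/Em 405/460 nm, expressed as triamterene-equivalent signal.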

[17] = biological target: Glucocorticoid receptor (Homo sapiens) (UniProt P04150); assay: qHTS assay to identify small molecule agonists of the glucocorticoid receptor (GR) signaling pathway (AID 720691; active = well fitted activation curve with a large enough effect in the signal ratio in the repeat runs, not every such curve was filed as active; the % refers to the signal ratio)
Glucocorticoid receptor (Homo sapiens), sequence (P04150 whole entry, looked up): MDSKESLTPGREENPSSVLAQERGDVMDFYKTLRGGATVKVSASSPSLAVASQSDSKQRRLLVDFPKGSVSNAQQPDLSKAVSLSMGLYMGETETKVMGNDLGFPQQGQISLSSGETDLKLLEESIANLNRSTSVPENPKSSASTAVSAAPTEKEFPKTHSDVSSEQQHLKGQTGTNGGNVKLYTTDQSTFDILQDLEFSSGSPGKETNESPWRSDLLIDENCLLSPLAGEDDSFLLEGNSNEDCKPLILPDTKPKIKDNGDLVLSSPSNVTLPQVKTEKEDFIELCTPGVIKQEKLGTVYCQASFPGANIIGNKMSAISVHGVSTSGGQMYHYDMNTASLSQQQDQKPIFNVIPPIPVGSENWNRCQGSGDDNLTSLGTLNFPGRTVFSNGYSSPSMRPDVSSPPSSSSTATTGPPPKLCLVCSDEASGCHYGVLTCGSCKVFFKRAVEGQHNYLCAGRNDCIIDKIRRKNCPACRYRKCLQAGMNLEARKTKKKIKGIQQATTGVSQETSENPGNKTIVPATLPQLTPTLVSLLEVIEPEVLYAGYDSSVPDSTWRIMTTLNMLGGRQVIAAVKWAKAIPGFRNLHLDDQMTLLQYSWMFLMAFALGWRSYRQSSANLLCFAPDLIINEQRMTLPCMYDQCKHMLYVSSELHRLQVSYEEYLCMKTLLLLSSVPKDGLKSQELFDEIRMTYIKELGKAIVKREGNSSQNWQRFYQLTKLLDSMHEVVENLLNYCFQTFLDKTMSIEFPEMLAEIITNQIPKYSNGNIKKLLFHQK
How it was run: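 Agonist-mode qHTS in HeLa cells stably expressing a glucocorticoid-response-element beta-lactamase reporter. Fluorescence intensity read with FRET substrate (2 h, room temperature) after 18 h compound treatment at 37 C.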

[18] = biological target: Glucocorticoid receptor (Homo sapiens) (UniProt P04150); assay: qHTS assay to identify small molecule antagonists of the glucocorticoid receptor (GR) signaling pathway (AID 720692; active = well fitted inhibition curve with a large enough effect in the signal ratio in the repeat runs, not every such curve was filed as active; the % refers to the signal ratio)
How it was run: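 Inhibition of dexamethasone-driven (5 nM final) beta-lactamase expression was measured in GRE-reporter HeLa cells over 18 h at 37C. Fluorescence was read after 2 h with the B/G FRET substrate at room temperature.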

[19] = qHTS assay to test for compound auto fluorescence at 535 nm (green) in HEK293 cells (AID 720680)
[20] = qHTS assay for small molecule disruptors of the mitochondrial membrane potential (AID 720635)
How it was run: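 HepG2 cells (2,000/well) attached overnight at 37C, then took compound for 1 hr at 37C, 5% CO2. Mito-MPS dye was added for 30 min; fluorescence was read at 490/535 nm (monomers) and 540/590 nm (aggregates).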
% is scaled to controls: 0 for no effect and ±100 for the full control effect.

O=c1[nH][nH]c(=O)c2cc([N+](=O)[O-])ccc12
inactive: Potency [1] | Potency [2] | Potency [3] | Potency [4] | outcome [5] | outcome [6] | outcome [7] | Potency [8] | outcome [9] | Potency [10] | outcome [11] | outcome [12] | outcome [13] | Potency [14] | outcome [15] | Potency [16] | Potency [17] | Potency [18]

NC(=O)CCCCC(N)=O
inactive: Potency [1] | Potency [2] | Potency [3] | Potency [4] | outcome [5] | outcome [6] | outcome [7] | outcome [9] | outcome [19] | Potency [10] | outcome [11] | outcome [12] | outcome [13] | outcome [15] | Potency [16] | Potency [17]

CC1C(C)(C)C2=C(C(=O)CCC2)C1(C)C (configuration not stated)
inactive: Potency [1] | Potency [2] | Potency [3] | Potency [4] | outcome [5] | outcome [7] | Potency [8] | outcome [9] | Potency [10] | outcome [11] | outcome [12] | outcome [13] | Potency [14] | outcome [15] | Potency [16] | Potency [17]

O=C(NC(Cc1cc(=O)[nH]c2ccccc12)C(=O)O)c1ccc(Cl)cc1 (configuration not stated)
inactive: Potency [1] | Potency [2] | Potency [3] | Potency [4] | outcome [5] | outcome [6] | outcome [7] | Potency [8] | outcome [9] | Potency [10] | outcome [11] | outcome [12] | outcome [13] | Potency [14] | outcome [15] | Potency [16] | Potency [17]

CCC(CO)(CO)[N+](=O)[O-]
inactive: Potency [1] | Potency [2] | Potency [3] | Potency [4] | outcome [5] | outcome [6] | outcome [7] | Potency [8] | outcome [19] | Potency [10] | outcome [11] | outcome [12] | outcome [13] | Potency [14] | outcome [15] | Potency [16] | Potency [17]

CS(=O)(=O)c1ccc([C@@H](C[C@H]2CCC(=O)C2)C(=O)Nc2cnccn2)cc1Cl
inactive: Potency [1] | Potency [2] | Potency [3] | Potency [4] | outcome [5] | Potency [20] | outcome [6] | outcome [7] | outcome [19] | Potency [10] | outcome [11] | outcome [12] | outcome [13] | Potency [14] | outcome [15] | Potency [16] | Potency [17]

CCc1ccc(C)cc1
inactive: Potency [1] | Potency [2] | Potency [3] | Potency [4] | outcome [5] | outcome [6] | outcome [7] | Potency [8] | outcome [9] | Potency [10] | outcome [11] | outcome [13] | Potency [14] | outcome [15] | Potency [16] | Potency [17] | Potency [18]

O=[N+]([O-])c1ccc2ncccc2c1
inactive: Potency [1] | Potency [2] | Potency [3] | Potency [4] | outcome [5] | outcome [6] | outcome [7] | Potency [8] | outcome [9] | outcome [19] | Potency [10] | outcome [11] | outcome [12] | outcome [13] | Potency [14] | outcome [15] | Potency [16] | Potency [17]

CC(=O)NCCO
inactive: Potency [1] | Potency [2] | Potency [3] | Potency [4] | outcome [5] | Potency [20] | outcome [7] | Potency [8] | outcome [9] | outcome [19] | Potency [10] | outcome [11] | outcome [12] | outcome [13] | Potency [14] | outcome [15] | Potency [16] | Potency [17] | Potency [18]

Nc1c(Cl)cc(Cl)cc1[N+](=O)[O-]
inactive: Potency [1] | Potency [2] | Potency [3] | Potency [4] | outcome [5] | outcome [6] | outcome [7] | Potency [8] | outcome [9] | outcome [19] | outcome [11] | outcome [12] | outcome [13] | outcome [15] | Potency [16]

COC(CC(C)CCCC(C)(C)O)OC (configuration not stated)
inactive: Potency [1] | Potency [2] | Potency [3] | Potency [4] | outcome [5] | Potency [20] | outcome [7] | Potency [8] | outcome [9] | outcome [19] | Potency [10] | outcome [11] | outcome [13] | Potency [14] | outcome [15] | Potency [16] | Potency [17] | Potency [18]

CCCCCCC(CO)CCCC (configuration not stated)
inactive: Potency [1] | Potency [2] | Potency [3] | Potency [4] | outcome [5] | outcome [6] | outcome [7] | Potency [8] | outcome [9] | outcome [19] | Potency [10] | outcome [11] | outcome [12] | outcome [13] | Potency [14] | outcome [15] | Potency [16] | Potency [17]

CC(C)(C)NCC(O)COc1cccc2c1C[C@H](O)[C@H](O)C2 (some centres not stated)
inactive: Potency [1] | Potency [2] | Potency [3] | Potency [4] | outcome [5] | fluorescence, relative to Rose Bengal [6] 0.0921% [at 18.6 µM] | fluorescence, % of fluorescein control [7] 0.0163% [at 18.6 µM] | fluorescence, % of triamterene [8] 0.0252% [at 18.6 µM] | fluorescence, % of fluorescent control [9] -0.0478% [at 18.6 µM] | fluorescence, % of fluorescein [19] 0.0671% [at 18.6 µM] | fluorescence, % of fluorescent control [10] 0.0347% [at 18.6 µM] | activity change [11] 0.0167% [at 18.6 µM] | fluorescence, % of fluorescent control [12] 0.19% [at 18.6 µM] | fluorescence, % of Rose Bengal [13] -0.334% [at 18.6 µM] | fluorescence, % of fluorescein control [15] -0.0012% [at 18.6 µM] | fluorescence, % of fluorescent control [16] 0.0012% [at 18.6 µM] | Potency [17] | Potency [18]

O=S(=O)(O)CO
inactive: Potency [1] | Potency [2] | Potency [3] | Potency [4] | outcome [5] | outcome [6] | outcome [7] | Potency [8] | outcome [9] | outcome [19] | outcome [11] | outcome [12] | outcome [13] | Potency [14] | outcome [15] | Potency [16] | Potency [17] | Potency [18]
